In the library only some 27% were active in any assay of this set; here they are far more common.
Pyk2 oligo antag: Pyk2 (human) oligomerization antagonism; actives 0.83% (n = 99,000); AID 1347419; z-score (the deposit names both 25 µM and 10 µM); Q293 cells, Pyk2 FERM NanoBiT luminescence; hits give low values; Q14289;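 active = Z-score of -3 or lower, scaled per plate to the spread of control and sample wells; inactive = z-score above -3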;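 note: negative z-score means lost luminescence so less FERM oligomerization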
Target sequence (Q14289 whole entry, looked up): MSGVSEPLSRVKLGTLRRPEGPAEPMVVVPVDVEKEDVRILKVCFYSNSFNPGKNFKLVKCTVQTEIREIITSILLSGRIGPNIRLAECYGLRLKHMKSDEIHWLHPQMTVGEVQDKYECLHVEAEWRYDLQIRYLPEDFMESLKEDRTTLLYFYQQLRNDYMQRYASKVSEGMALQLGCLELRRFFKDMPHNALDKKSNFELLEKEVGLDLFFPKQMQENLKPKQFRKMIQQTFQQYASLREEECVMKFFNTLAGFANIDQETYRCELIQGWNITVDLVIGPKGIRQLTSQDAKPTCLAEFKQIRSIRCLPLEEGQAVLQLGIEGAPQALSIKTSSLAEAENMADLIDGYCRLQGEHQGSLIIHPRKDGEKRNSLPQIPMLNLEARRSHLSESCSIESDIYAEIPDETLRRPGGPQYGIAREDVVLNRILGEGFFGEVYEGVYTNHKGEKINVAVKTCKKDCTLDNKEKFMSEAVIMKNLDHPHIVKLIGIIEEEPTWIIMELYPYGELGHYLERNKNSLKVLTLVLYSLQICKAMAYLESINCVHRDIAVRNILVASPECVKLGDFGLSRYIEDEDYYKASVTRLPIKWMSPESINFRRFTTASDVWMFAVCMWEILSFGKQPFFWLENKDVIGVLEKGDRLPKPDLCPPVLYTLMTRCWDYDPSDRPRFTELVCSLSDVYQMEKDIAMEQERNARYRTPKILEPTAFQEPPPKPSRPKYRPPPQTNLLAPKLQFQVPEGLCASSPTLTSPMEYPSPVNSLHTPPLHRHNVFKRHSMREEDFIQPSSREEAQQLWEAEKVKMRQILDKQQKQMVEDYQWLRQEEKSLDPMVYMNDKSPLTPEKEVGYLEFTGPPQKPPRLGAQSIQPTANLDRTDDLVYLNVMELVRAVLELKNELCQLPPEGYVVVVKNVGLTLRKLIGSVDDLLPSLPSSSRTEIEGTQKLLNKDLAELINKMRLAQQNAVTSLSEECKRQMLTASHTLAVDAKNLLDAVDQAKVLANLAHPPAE
CYP2C19 inhib: blocks human cytochrome P450 2C19. P33261. CYP2C19 Supersomes, luciferin-H EGE luminescence, 30 min. inhibition, % at 5 µM. actives 21% (n = 96,000). AID 778;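 active = CYP2C19 inhibition above a set limit at 5 µM in the primary screen, cut at about 50% in these data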;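 note: plate controls were negative control wells for no effect and 2.5 mM tranylcypromine positive control for full effect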
CYP2C9 inhib: inhibitors of human CYP2C9; inhibition, % at 5 µM; P11712; CYP2C9 Supersomes, luciferin-H conversion, luminescence; actives 20% (n = 96,000);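 active = blocking of liver enzyme CYP2C9 beyond about 50% at 5 µM, limit read from the data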
CYP2C19 act: cytochrome P450 2C19 (human) activation. P33261. recombinant CYP2C19, luciferin-H EGE luminescence; hits give high values; 0 = fully inhibited enzyme, 1 = untreated enzyme. activation factor at 5 µM. 96,000 tested, under 10 active;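 active = activation factor of at least 2 at 5 µM in the primary screen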;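 note: 0 = wells with 2.5 mM tranylcypromine and 1 = vehicle-only wells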
Cav3 T inh: inhibitors of human Cav3.2 T-type calcium channel; O95180; Cav3.2-expressing cells, Fluo-4 calcium fluorescence FDSS; hits give low values; B-score at 10 µM; actives 4% (n = 100,000); AID 449739;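 active = single-dose well whose peak fluorescence ratio is a statistical outlier from its plate by either plate-standardised score or position-corrected B-score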
CYP2C9 act: CYP2C9 (human) activation; recombinant CYP2C9, luciferin-H conversion, luminescence; hits give high values; factor 1 = untreated enzyme, 0 = blocked; activation factor at 5 µM; actives 1.4% (n = 96,000);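 active = activation factor of 2 or more for CYP2C9 at a 5 µM dose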;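 note: 0 = sulfaphenazole-blocked wells and 1 = vehicle-only wells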
Numbers without * were called inactive; · = no result given.

SMILES	Pyk2 oligo antag	CYP2C19 inhib	CYP2C9 inhib	CYP2C19 act	Cav3 T inh	CYP2C9 act
O=C(NCc1csc(-c2ccccc2)n1)c1ccco1	0.37	83.8*	13.7	0.2	-0.108	0.9
Cc1cc(NC(=O)c2cnn3c(C(F)F)cc(-c4ccccc4)nc23)no1	-2.03	1.6	12.9	1	-1.01	0.9
CC12CCC(C(=O)NCc3ccc4c(c3)OCO4)(C(=O)C1=O)C2(C)C (centres undefined)	0.21	56.4*	30.2	0.4	0.394	0.7
CC1(C)CC(=O)C(/C=N/n2c(C(F)(F)F)nc3ccccc3c2=O)=C(O)C1	1.75	-8.8	29.6	1.1	0.282	0.7
Nc1nc2n(n1)C(c1cccs1)CC(c1ccc(Br)cc1)N2 (centres undefined)	-3.18*	65.9*	27.4	0.3	0.241	0.7
N#C/C(=C/c1ccc(N2CCCCCC2)o1)c1ccc(Cl)cc1	-0.27	-1.4	1.5	1	-5.72*	1
COc1cc(NS(=O)(=O)c2ccc(NC(=O)COc3ccccc3C)cc2)nc(OC)n1	-0.42	19.9	90.6*	0.8	1.04	0.1
COc1ccc(OC)c(C2Nc3nc4ccccc4n3C(C)=C2C(=O)Nc2ccc(C)cc2C)c1 (centres undefined)	-0.38	9.6	10.5	0.9	-0.669	0.9
Cc1ccc(-c2nnc(CSc3nnc(COc4ccccc4)n3-c3ccccc3)o2)cc1	-0.78	92.4*	97.9*	0.1	-6.96*	0
COc1ccc(CCNC(=S)Nc2cccc(C)c2C)cc1	-0.61	57.8*	26.0	0.4	-1.1	0.7
CC(=O)C(C)Oc1cc(C)cc2oc(=O)c(C)c(C)c12 (centres undefined)	-0.17	28.2	57.3*	0.7	1.35	0.4
COc1cc(OC)cc(-c2nnc(SCC(=O)N3CCCCC3)o2)c1	·	13.3	-34.0	0.9	-0.62	1.3
CCCCn1nc(NC(=O)c2cccs2)c2cc3cc(OC)ccc3nc21	-3.02*	16.8	64.2*	0.8	-4.84*	0.4
O=C(c1ccccc1F)N1CCN(c2ccccc2)CC1	0.57	50.3*	32.1	0.5	0.177	0.7
CC(C)C(=O)N1CCN(c2ccccc2N)CC1	·	30.8	16.3	0.7	0.0659	0.8
Cn1c(N)c(C(=O)COC(=O)CCc2c[nH]c3ccccc23)c(=O)n(C)c1=O	0.45	60.1*	-70.5	0.4	0.627	1.7
O=C(Nc1ccccc1)[C@@H]1CC=C[C@@H]2CCN(C3CCCCC3)C(=O)[C@@H]21	·	·	·	·	0.731	·
Cc1ccc(S(=O)(=O)C2(C(=O)NCc3ccc4c(c3)OCO4)CC2)cc1	·	68.8*	63.5*	0.3	0.789	0.4
CCCCCC(=O)Nc1ccc(Cc2ccncc2)cc1	1.1	·	·	·	-0.256	·
COc1ccc(/C=N/NC(=O)C2c3ccccc3Oc3ccccc32)c(OC)c1	0.32	8.7	4.5	0.9	·	1
O=C(NC1CCCCC1)N(Cc1ccc(F)cc1)Cc1nc2ccccc2c(=O)[nH]1	-1.13	11.9	-13.9	0.9	-0.623	1.1
COc1cccc(C2CC(C(F)(F)F)n3ncc(C(=O)NCc4ccco4)c3N2)c1 (centres undefined)	0	66.9*	82.6*	0.3	-0.878	0.2
c1ccc(-c2noc(-c3ccco3)n2)nc1	-0.82	77.4*	36.3	0.2	-0.364	0.6
Cc1cc2nc(NC3=NCN(Cc4ccc5c(c4)OCO5)CN3)nc(C)c2cc1C	·	9.1	6.0	0.9	·	0.9
O=C(NCCNC(=O)c1cc(OCC(F)(F)F)ccc1OCC(F)(F)F)Nc1ccccc1	-1.28	22.0	56.7*	0.8	-2.56	0.4
SMILES	Pyk2 oligo antag	CYP2C19 inhib	CYP2C9 inhib	CYP2C19 act	Cav3 T inh	CYP2C9 act
CCC/C(O)=N\S(=O)(=O)c1ccc(N=NN(C)C)cc1	0.18	·	·	·	-0.00619	·
COc1cccc2c(=O)n(CC(=O)N3CCCc4ccccc43)ccc12	·	86.7*	45.6	0.1	0.193	0.5
CCCCn1nc(-c2ccccc2)c2nc3ccccc3nc21	·	-9.2	2.8	1.1	-7.26*	1
O=C(CC(c1ccco1)C1CCCCC1=O)c1ccco1 (centres undefined)	1.76	52.9*	55.4*	0.5	-0.262	0.4
CCN(C1CCCCC1)S(=O)(=O)c1ccc(C(=O)O)cc1	-0.77	7.4	-1.0	0.9	0.0902	1
CCOC(=O)Cc1csc(NC(=O)CSc2nnc(-c3ccc(C)cc3)o2)n1	-0.01	38.0	83.8*	0.6	-1.61	0.2
Cc1ccc(C)c(-n2c(Cc3cc(=O)[nH]c(=O)[nH]3)nnc2SCC(=O)NCC2CCCO2)c1 (centres undefined)	0.17	-10.3	9.0	1.1	0.733	0.9
